# Records with an inconclusive call do not appear. Calls of active or inactive are those of the source. The calls were made as follows, unless noted: active = hit-call score of the fitted dose curve at least 0.9, where 1 is the maximum; inconclusive = response in the unintended direction; inactive = score below 0.9.
# Assays:
# [1] = molecular target: rat Oxytocin Receptor (OXT), Oxtr (gene 25342) (UniProt P70536); assay: NVS_GPCR_rOXT: NovaScreen (NVS) G Protein-Coupled Receptor Assay for rat Oxytocin Receptor (OXT) (AID 2283330)
# In short: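 Binding to rat uterine membrane receptor was followed by scintillation counting of filter-trapped radioligand after 1 h. A 25 uM duplicate single-point screen preceded concentration series with a top of 50 uM. Signal loss was analysed relative to DMSO.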
# [2] = molecular target: Bile acid receptor (Homo sapiens) (UniProt Q96RI1); assay: NVS_NR_hFXR_Agonist: NovaScreen (NVS) Nuclear Receptor Binding Assay for human Farnesoid X Receptor Agonism (FXR) (AID 2283347)
# In short: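 Agonist-mode FXR assay read by time-resolved FRET 1 h after compound addition, using isolated human receptor protein without cells. Duplicate 25 uM single-point primary screen, concentration series for confirmed actives; DMSO as baseline.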
# [3] = ATG_M_32_XSP2: Attagene TRANS-FACTORIAL Multi-Species (XSP2) HepG2 Assay for M19 Transcription Factor (Internal Marker) (AID 2283826)
# In short: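 Total RNA is taken from compound-treated HepG2 cells after 24 h and reverse-transcribed; reporter cDNA is PCR-amplified, end-labelled with 6-FAM, digested with HpaI for 2h at 37 C and sized by capillary electrophoresis. Activity is fitted in the positive direction against DMSO.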
# [4] = TOX21_TRB_BLA_Agonist_Followup_viability: Viability Assessment in the Tox21 Thyroid Hormone Receptor beta Agonism Beta-lactamase (BLA) Follow-Up Assay (AID 2283956)
# In short: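 Viability was read as CellTiter-Glo luminescence in the same wells as the TRb-bla agonist read-out. HEK293T GAL4-TRb LBD cells were treated for 18 h (37C, 5% CO2) at 11 concentrations in triplicate. Fits were bidirectional versus DMSO baseline.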
# [5] = CCTE_Harrill_HTTr_Apoptosis_PRF_DMEM_12hr: (Pilot) CCTE's 12-hour Apoptosis Assessment for the High-Throughput Transcriptomics (HTTr) Platform, in MCF-7 cells cultured in phenol red-free DMEM + 10% charcoal-stripped fetal bovine serum, Harrill Lab (AID 2283985; active = hit-call score of the fitted dose curve at least 0.9, where 1 is the maximum; inactive = score below 0.9)
# In short: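 Caspase-3/7 activity by CellEvent Green high content imaging after 12 h compound exposure (eight concentrations) in MCF-7 grown in phenol red-free DMEM plus 10% charcoal-stripped serum; DMSO as baseline.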
# [6] = molecular target: human AMP-activated Protein Kinase, alpha 1 (AMPKa1), PRKAA1 (gene 5562) (UniProt Q13131); assay: NVS_ENZ_hAMPKa1: NovaScreen (NVS) Enzymatic Assay for human AMP-activated Protein Kinase, alpha 1 (AMPKa1) (AID 2283130)
# human AMP-activated Protein Kinase, alpha 1 (AMPKa1), PRKAA1 (gene 5562), sequence (Q13131 whole entry, looked up): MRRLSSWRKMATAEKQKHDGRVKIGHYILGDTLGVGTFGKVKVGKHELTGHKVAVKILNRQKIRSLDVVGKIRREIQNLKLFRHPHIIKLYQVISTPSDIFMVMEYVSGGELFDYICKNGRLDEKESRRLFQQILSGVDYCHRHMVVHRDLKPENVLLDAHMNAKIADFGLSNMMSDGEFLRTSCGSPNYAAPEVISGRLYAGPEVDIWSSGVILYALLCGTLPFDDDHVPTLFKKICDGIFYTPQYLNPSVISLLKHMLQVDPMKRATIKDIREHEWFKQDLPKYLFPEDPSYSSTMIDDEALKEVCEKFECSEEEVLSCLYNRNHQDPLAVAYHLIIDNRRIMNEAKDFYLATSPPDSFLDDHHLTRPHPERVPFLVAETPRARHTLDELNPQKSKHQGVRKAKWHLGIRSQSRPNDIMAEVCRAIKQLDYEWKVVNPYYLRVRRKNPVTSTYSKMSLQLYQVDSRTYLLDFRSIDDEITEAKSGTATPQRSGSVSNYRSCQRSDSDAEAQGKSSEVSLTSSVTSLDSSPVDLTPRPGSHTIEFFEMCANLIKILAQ
# In short: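 Compounds were screened in duplicate at 25 uM, and those reaching ~30% inhibition were titrated up to 50 uM. The enzyme was recombinant human AMPKα1, and kinase turnover was read by fluorescence/mobility shift 1 h post-dosing as loss of signal versus DMSO.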
# [7] = molecular target: human Aurora Kinase A - serine/threonine-protein Kinase 6 (AurA), AURKA (gene 6790) (UniProt O14965); assay: NVS_ENZ_hAurA: NovaScreen (NVS) Enzymatic Assay for human Aurora Kinase A - serine/threonine-protein Kinase 6 (AurA) (AID 2283142)
# human Aurora Kinase A - serine/threonine-protein Kinase 6 (AurA), AURKA (gene 6790), sequence (O14965 whole entry, looked up): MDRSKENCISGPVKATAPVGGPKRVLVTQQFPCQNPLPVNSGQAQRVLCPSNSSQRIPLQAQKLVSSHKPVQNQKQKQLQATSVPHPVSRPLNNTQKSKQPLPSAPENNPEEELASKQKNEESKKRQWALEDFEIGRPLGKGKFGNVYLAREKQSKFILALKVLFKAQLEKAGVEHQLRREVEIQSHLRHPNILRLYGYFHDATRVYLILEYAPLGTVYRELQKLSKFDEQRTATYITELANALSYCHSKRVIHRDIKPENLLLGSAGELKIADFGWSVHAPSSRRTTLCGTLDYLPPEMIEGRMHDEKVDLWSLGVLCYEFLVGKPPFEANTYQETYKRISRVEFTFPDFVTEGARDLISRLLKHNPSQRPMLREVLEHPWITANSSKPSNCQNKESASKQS
# In short: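 Recombinant human AurA activity read by fluorescence after mobility-shift separation of product from substrate; 1 hour incubation. Chemicals first run in duplicate at 25 uM, then concentration series to 50 uM if over threshold; fitted relative to DMSO.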
# [8] = molecular target: human Fibroblast Growth Factor Receptor 1 (FGFR1), FGFR1 (gene 2260) (UniProt P11362); assay: NVS_ENZ_hFGFR1: NovaScreen (NVS) Enzymatic Assay for human Fibroblast Growth Factor Receptor 1 (FGFR1) (AID 2283159);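 as to AC50: hits lower the signal so potencies describe inhibitors of the kinase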
# human Fibroblast Growth Factor Receptor 1 (FGFR1), FGFR1 (gene 2260), sequence (P11362 whole entry, looked up): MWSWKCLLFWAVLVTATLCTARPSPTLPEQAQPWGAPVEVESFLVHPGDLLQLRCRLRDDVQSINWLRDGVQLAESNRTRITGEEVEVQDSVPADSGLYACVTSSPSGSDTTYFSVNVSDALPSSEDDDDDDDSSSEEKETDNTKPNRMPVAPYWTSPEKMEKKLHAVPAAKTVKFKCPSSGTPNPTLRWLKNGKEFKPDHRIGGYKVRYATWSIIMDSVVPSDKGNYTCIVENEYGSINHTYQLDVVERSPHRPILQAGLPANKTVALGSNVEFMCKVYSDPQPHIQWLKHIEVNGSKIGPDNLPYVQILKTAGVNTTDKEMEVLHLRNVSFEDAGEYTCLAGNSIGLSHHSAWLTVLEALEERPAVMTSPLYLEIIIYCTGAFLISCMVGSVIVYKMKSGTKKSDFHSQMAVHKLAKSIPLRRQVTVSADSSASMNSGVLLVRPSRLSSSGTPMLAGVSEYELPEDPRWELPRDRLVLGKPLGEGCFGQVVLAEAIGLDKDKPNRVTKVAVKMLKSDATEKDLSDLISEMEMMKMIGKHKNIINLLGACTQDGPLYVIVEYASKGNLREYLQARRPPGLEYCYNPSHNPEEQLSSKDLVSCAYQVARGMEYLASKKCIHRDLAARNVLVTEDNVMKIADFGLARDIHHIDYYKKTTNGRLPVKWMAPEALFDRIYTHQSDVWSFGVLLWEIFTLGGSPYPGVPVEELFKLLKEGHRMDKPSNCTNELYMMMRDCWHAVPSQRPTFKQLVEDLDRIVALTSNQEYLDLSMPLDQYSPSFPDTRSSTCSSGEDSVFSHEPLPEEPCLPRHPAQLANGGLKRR
# In short: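 Cell-free recombinant kinase with fluorescent substrate, product separated by electrophoretic mobility shift; read 1 hour after dosing, loss of signal relative to DMSO. Initial screen in duplicate at 25 uM, actives followed in concentration series.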
# [9] = molecular target: human MET Proto-Oncogene, Receptor Tyrosine Kinase (MET), MET (gene 4233) (UniProt P08581); assay: NVS_ENZ_hMet: NovaScreen (NVS) Enzymatic Assay for human MET Proto-Oncogene, Receptor Tyrosine Kinase (MET) (AID 2283180)
# In short: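 Hits from a 25 uM duplicate screen were retested in concentration series up to 50 uM. Enzyme activity was measured by fluorescence after electrophoretic separation of product from substrate, 1 h after compound addition, relative to DMSO.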
# [10] = molecular target: human p21 Activated Kinase 4 (PAK4), PAK4 (gene 10298) (UniProt O96013); assay: NVS_ENZ_hPAK4: NovaScreen (NVS) Enzymatic Assay for human p21 Activated Kinase 4 (PAK4) (AID 2283189)
# human p21 Activated Kinase 4 (PAK4), PAK4 (gene 10298), sequence (O96013 whole entry, looked up): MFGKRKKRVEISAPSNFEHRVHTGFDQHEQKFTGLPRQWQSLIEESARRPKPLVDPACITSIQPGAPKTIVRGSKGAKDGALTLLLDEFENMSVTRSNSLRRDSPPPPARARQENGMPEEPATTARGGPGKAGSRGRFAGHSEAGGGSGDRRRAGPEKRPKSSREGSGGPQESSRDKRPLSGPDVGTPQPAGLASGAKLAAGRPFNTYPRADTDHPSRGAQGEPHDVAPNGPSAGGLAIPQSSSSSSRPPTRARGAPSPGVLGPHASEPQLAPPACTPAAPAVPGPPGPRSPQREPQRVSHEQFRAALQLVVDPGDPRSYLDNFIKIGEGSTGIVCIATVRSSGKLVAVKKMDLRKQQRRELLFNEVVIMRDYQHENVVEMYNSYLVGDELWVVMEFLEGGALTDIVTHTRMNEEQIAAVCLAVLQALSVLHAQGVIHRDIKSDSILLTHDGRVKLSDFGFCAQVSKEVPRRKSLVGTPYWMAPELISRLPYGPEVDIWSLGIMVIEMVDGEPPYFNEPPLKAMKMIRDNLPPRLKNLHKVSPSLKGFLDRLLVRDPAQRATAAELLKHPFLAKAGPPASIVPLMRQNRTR
# In short: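 Extracted PAK4 enzyme activity read by fluorescence with mobility-shift separation 1 h after chemical addition. Duplicate single-concentration screen at 25 uM, DMSO as negative control.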
# [11] = molecular target: human Phosphatase and Tensin Homolog (PTEN), PTEN (gene 5728) (UniProt P60484); assay: NVS_ENZ_hPTEN: NovaScreen (NVS) Enzymatic Assay for human Phosphatase and Tensin Homolog (PTEN) (AID 2283203)
# human Phosphatase and Tensin Homolog (PTEN), PTEN (gene 5728), sequence (P60484 whole entry, looked up): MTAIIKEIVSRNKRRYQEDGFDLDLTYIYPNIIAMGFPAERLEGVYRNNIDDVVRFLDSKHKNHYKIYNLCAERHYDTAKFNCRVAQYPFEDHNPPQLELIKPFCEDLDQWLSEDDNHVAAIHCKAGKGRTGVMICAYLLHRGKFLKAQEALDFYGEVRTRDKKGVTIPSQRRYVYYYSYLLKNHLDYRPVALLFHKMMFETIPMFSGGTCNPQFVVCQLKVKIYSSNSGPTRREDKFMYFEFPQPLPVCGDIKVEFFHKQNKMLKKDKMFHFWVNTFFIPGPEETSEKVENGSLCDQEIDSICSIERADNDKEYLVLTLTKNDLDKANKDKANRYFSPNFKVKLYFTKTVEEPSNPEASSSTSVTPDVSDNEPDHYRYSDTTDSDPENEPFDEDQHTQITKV
# In short: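 Loss of fluorescent product signal after mobility-shift separation reports PTEN activity, recombinant human enzyme, 1 h after compound addition. Single 25 uM duplicate screen, then concentration-response on actives; DMSO baseline.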
# [12] = molecular target: human Tyrosine Protein Kinase Receptor Tie-2 (Tie2), TEK (gene 7010) (UniProt Q02763); assay: NVS_ENZ_hTie2: NovaScreen (NVS) Enzymatic Assay for human Tyrosine Protein Kinase Receptor Tie-2 (Tie2) (AID 2283225)
# human Tyrosine Protein Kinase Receptor Tie-2 (Tie2), TEK (gene 7010), sequence (Q02763 whole entry, looked up): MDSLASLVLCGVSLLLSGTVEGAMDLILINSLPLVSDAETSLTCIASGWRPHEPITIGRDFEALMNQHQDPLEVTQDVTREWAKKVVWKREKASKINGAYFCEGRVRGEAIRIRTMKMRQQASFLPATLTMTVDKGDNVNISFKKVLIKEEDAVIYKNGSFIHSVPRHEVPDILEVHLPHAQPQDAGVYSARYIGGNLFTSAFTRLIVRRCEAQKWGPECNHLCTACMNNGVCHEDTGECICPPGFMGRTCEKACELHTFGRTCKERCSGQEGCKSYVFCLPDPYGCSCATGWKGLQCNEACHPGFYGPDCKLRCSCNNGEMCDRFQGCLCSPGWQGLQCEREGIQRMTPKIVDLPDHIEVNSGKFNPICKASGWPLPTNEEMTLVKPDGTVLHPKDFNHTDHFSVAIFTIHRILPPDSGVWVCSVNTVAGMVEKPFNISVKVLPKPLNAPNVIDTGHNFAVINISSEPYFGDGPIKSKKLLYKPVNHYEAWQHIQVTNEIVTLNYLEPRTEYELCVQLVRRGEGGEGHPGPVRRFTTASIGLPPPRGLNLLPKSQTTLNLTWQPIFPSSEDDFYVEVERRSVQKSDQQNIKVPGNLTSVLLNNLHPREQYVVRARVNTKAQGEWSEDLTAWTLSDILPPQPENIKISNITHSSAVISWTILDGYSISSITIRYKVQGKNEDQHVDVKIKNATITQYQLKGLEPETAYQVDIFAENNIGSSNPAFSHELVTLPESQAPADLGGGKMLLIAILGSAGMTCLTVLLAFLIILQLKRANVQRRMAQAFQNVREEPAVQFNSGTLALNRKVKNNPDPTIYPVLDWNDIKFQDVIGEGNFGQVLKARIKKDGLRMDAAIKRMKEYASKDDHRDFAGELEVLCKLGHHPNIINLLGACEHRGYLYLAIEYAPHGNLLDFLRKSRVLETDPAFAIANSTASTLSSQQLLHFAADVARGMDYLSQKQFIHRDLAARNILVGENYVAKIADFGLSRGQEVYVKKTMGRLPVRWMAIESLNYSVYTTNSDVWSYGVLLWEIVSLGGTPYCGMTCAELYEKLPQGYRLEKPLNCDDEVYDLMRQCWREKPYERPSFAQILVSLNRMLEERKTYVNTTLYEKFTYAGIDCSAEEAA
# In short: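 Substrate and product were separated by mobility shift and detected by fluorescence after a 1-hour reaction with recombinant Tie2. Chemicals passing a 25 uM single-point screen were titrated to a maximum of 50 uM. Results were normalized to DMSO baseline.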
# [13] = molecular target: human Ephrin type-B Receptor 2 (EphB2), EPHB2 (gene 2048) (UniProt P29323); assay: NVS_ENZ_hEphB2: NovaScreen (NVS) Enzymatic Assay for human Ephrin type-B Receptor 2 (EphB2) (AID 2283156)
# In short: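 Compounds were first tested in duplicate at 25 uM, with hits rerun singly in concentration series up to 50 uM. Enzyme activity on fluorescent substrate was read at 1 h by mobility-shift separation, scored as signal loss relative to DMSO.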
# [14] = molecular target: human IkappaB Kinase alpha (IKKa), CHUK (gene 1147) (UniProt O15111); assay: NVS_ENZ_hIKKa: NovaScreen (NVS) Enzymatic Assay for human IkappaB Kinase alpha (IKKa) (AID 2283167)
# In short: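 Compounds first run in duplicate at 25 uM, those meeting threshold (e.g. 30% inhibition) retested to maximum 50 uM. Enzyme activity of recombinant IKKa measured by fluorescence with electrophoretic mobility shift separation, 1 hour post-dosing, DMSO baseline.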
# [15] = molecular target: rat Monoamine Oxidase, MAO-B, Peripheral (MAOBP), Maob (gene 25750) (UniProt P19643); assay: NVS_ENZ_rMAOBP: NovaScreen (NVS) Enzymatic Assay for rat Monoamine Oxidase, MAO-B, Peripheral (MAOBP) (AID 2283242)
# [16] = molecular target: human Caspase 2 (CASP2), CASP2 (gene 835) (UniProt P42575); assay: NVS_ENZ_hCASP2: NovaScreen (NVS) Enzymatic Assay for human Caspase 2 (CASP2) (AID 2283135)
# In short: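 Single-point duplicate testing at 25 uM preceded concentration series topping at 50 uM. Activity of the recombinant E. coli-derived protease was followed by fluorescent substrate cleavage 1 h post-dosing, relative to DMSO.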
# [17] = molecular target: human Raf-1 Proto-Oncogene, serine/threonine Kinase (RAF1), RAF1 (gene 5894) (UniProt P04049); assay: NVS_ENZ_hRAF1: NovaScreen (NVS) Enzymatic Assay for human Raf-1 Proto-Oncogene, serine/threonine Kinase (RAF1) (AID 2283216)
# human Raf-1 Proto-Oncogene, serine/threonine Kinase (RAF1), RAF1 (gene 5894), sequence (P04049 whole entry, looked up): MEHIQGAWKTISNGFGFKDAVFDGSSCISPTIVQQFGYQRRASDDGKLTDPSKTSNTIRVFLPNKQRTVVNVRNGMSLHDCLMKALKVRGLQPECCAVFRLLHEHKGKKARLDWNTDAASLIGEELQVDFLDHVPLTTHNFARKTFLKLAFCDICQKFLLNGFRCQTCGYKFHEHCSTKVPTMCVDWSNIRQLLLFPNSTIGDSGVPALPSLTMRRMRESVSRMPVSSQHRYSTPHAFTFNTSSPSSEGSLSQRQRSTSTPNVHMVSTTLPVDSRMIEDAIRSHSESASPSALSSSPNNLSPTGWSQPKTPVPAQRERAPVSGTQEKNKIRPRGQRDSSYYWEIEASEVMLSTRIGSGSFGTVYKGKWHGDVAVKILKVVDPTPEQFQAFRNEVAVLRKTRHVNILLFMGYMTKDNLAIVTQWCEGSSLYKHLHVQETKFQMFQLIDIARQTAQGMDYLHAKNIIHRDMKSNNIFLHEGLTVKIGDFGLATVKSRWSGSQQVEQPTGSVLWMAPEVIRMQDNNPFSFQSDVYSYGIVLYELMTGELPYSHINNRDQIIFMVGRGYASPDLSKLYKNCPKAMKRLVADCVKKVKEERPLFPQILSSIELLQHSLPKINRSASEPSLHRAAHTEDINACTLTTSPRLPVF
# In short: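 Single-point screening at 25 uM (duplicate), followed by singleton concentration-response to 50 uM maximum for chemicals exceeding threshold. Enzyme activity from fluorescent substrate-product mobility-shift separation after 1 h, relative to DMSO.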
# Caspase-1 (Homo sapiens) = Caspase-1 (Homo sapiens) (UniProt P29466); assay: NVS_ENZ_hCASP1: NovaScreen (NVS) Enzymatic Assay for human Caspase 1 (CASP1) (AID 2283132)
# In short: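 Compounds were first tested in duplicate at 25 uM, with follow-up concentration series up to 50 uM. The bacterially expressed enzyme was read by fluorescence at 1 h post-dosing. Signal loss versus DMSO baseline indicates reduced enzyme activity.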
# [18] = molecular target: human Protein Tyrosine Phosphatase Non-receptor Type 2 (PTPN2), PTPN2 (gene 5771) (UniProt P17706); assay: NVS_ENZ_hPTPN2: NovaScreen (NVS) Enzymatic Assay for human Protein Tyrosine Phosphatase Non-receptor Type 2 (PTPN2) (AID 2283207)
# human Protein Tyrosine Phosphatase Non-receptor Type 2 (PTPN2), PTPN2 (gene 5771), sequence (P17706 whole entry, looked up): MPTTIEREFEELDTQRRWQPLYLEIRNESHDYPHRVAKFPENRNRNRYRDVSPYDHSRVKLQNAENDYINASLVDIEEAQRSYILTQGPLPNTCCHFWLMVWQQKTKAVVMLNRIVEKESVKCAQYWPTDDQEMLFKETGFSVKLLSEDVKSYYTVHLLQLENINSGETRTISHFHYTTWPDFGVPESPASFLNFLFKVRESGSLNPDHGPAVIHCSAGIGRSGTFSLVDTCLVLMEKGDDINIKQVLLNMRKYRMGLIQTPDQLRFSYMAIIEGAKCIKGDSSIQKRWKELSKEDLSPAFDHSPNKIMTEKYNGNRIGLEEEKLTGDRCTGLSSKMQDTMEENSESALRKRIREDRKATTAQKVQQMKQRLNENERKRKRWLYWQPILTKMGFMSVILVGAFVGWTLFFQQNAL
# In short: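 Activity measured as fluorescence after mobility-shift separation of substrate and product, 1 h after compound. Duplicate single-point 25 uM primary testing, concentration series for actives; inhibition scored as signal loss relative to DMSO baseline.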
# PPP2CA (gene 5515) = PPP2CA (gene 5515) (UniProt P67775); assay: NVS_ENZ_hPPP2CA: NovaScreen (NVS) Enzymatic Assay for human Protein Phosphatase 2 Aatalytic subunit Alpha (PPP2CA) (AID 2283199)
# In short: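 Cell-free phosphatase activity: fluorescent substrate turnover by recombinant human enzyme, resolved by mobility shift at 1.33 h. Compounds passing the 25 uM duplicate primary screen were rerun in singleton series with a 50 uM top concentration.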
# [19] = molecular target: rat Corticotropin Releasing Factor Receptor (CRF), Crhr1 (gene 58959) (UniProt P35353); assay: NVS_GPCR_rCRF: NovaScreen (NVS) G Protein-Coupled Receptor Assay for rat Corticotropin Releasing Factor Receptor (CRF) (AID 2283300)
# In short: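 Single-concentration (25 uM, duplicate) radioligand binding on rat cortical membrane preparations, counted by scintillation after 2 h. Activity scored as signal loss relative to DMSO negative control.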
# [20] = molecular target: human NIMA (Never In Mitosis Gene A)-Related Kinase 2 (NEK2), NEK2 (gene 4751) (UniProt P51955); assay: NVS_ENZ_hNEK2: NovaScreen (NVS) Enzymatic Assay for human NIMA (Never In Mitosis Gene A)-Related Kinase 2 (NEK2) (AID 2283188)
# In short: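 Compounds were first screened in duplicate at 25 uM, with actives followed up in concentration series. Recombinant NEK2 activity, cell-free, was read 1 h after dosing by fluorescence intensity after mobility-shift separation. Signal loss was scored against DMSO.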
smiles,measurement,setting,value
COc1ccc2cc(S(=O)(=O)N[C@H](CC(=O)N[C@H](Cc3ccc(CN4[C@H](C)CCC[C@@H]4C)cc3)C(=O)N(C)C(C)C)c3ccc4c(c3)OCO4)ccc2c1,outcome,[1],inactive
COc1cc(C(C)C)c2c(c1)S(=O)(=O)N(COc1cc(=O)n3cccc(OCCN4CCCCC4)c3n1)C2=O,outcome,[2],inactive
O=C(O)Cc1cc(I)c(Oc2cc(I)c(O)c(I)c2)c(I)c1,outcome,[3],inactive
same,outcome,[4],inactive
same,outcome,[5],inactive
O=C(Oc1ccccc1)c1cccc(C(=O)Oc2ccccc2)c1,outcome,[6],inactive
same,outcome,[7],inactive
same,outcome,[8],inactive
same,outcome,[9],inactive
same,outcome,[10],inactive
same,outcome,[11],inactive
same,outcome,[12],inactive
CCCCCCCC/C=C\CCCCCCCC(=O)OC[C@@H](O)[C@H]1OC[C@H](O)[C@H]1O,outcome,[6],inactive
same,outcome,[7],inactive
same,AC50,[13],6.52 µM (active)
same,outcome,[8],inactive
same,outcome,[14],inactive
same,outcome,[15],inactive
O=C1CCC(N2C(=O)c3ccccc3C2=O)C(=O)N1 (centres undefined),outcome,[16],inactive
O=C(O)CCCCC(=O)O,outcome,[6],inactive
same,outcome,[17],inactive
OC[C@H]1O[C@@](CO)(O[C@H]2O[C@H](CO)[C@@H](O)[C@H](O)[C@H]2O)[C@@H](O)[C@@H]1O,outcome,Caspase-1 (Homo sapiens),inactive
CCCC(CCC)C(=O)O,outcome,[7],inactive
same,outcome,[8],inactive
same,outcome,[14],inactive
same,outcome,[9],inactive
same,outcome,[10],inactive
same,outcome,[11],inactive
same,outcome,[18],inactive
same,outcome,[12],inactive
O=C(OCCCCCOC(=O)c1ccccc1)c1ccccc1,outcome,[6],inactive
same,outcome,[7],inactive
same,outcome,[10],inactive
same,outcome,PPP2CA (gene 5515),inactive
same,outcome,[11],inactive
same,outcome,[18],inactive
same,outcome,[17],inactive
same,outcome,[19],inactive
CN1C(=O)N(c2ccccc2Br)Cc2cnc(Nc3ccc4c(c3)OCC(CO)O4)nc21 (centres undefined),outcome,[6],inactive
same,AC50,[7],5.65 µM (active)
same,AC50,[8],0.0059 µM (active)
same,AC50,[20],0.00229 µM (active)
same,AC50,[10],8.54 µM (active)
same,AC50,[17],0.00359 µM (active)
